The source of these data is PubChem BioAssay (NCATS).

Assay [1] is described as follows: Primary fluorescence-based thiol-reactive (MSTI) qHTS assay for identification of artifact compounds. (AID 1845221). Also: nearly all actives have a fitted effect of over 65% in size. Also: potency is read from the fitted curve at half-maximal effect.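 As to activity change, negative = thiol reactive: series mostly up to about 54 µM; thiol-reactive compounds lower the probe fluorescence signal.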 In short, it runs like this:
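Probe: MSTI 4 uM, PBS pH 7.4, 2% DMSO. Incubation 1 h, RT, light-protected. Readout fluorescence 525/598 nm.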

Assay [2] has as its system Nanoluciferase (engineered Oplophorus gracilirostris luciferase). As to the kind of experiment: Primary Nanoluciferase (NLuc) qHTS assay for identification of artifact compounds. (AID 1845222). Also: potency is read from the fitted curve at half-maximal effect.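 As to activity, negative = inhibition: NLuc secreted into diluted conditioned medium of S16 cells; series mostly up to about 54 µM; 0% = DMSO and -100% = no enzyme.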 The essentials:
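qHTS format, against NLuc in S16 cell-conditioned medium. Nano-Glo substrate 1:100 was added after 15 min at room temperature. Luminescence was taken after a further 5 min.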

A short description of assay [3]: Primary redox qHTS assay for identification of artifact compounds. (AID 1845223).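 Also: 0% = DMSO and 100% = reference compound.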 The essentials: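 Redox-cycling detection via DTT (250 uM final) oxidation coupled to Amplex Red (25 uM)/HRP (250 mU/mL) in HBSS. 15 min preincubation plus 30 min after DTT, room temperature. Ex/Em 525/598 nm; 4-parameter Hill fit against DMSO and 10 uM DA3003.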

Molecules are shown by their SMILES. A number with no mark means an inactive call. Records with an inconclusive call do not appear. The source made the active and inactive calls. Calls follow the shape of the dose curve; as a rule, active = well fitted curve in the direction sought with a large enough effect; inconclusive = small, poorly fitted or top-dose-only effect, or another doubt; inactive = no such curve, though single readings can be large; an effect the other way counts as inactive or inconclusive.

Take `CC(C#N)C(C)O[C@@H]1O[C@H](CO)[C@@H](O)[C@H](O)[C@H]1O` (stereo not given in full): the Potency in assay [1] was 26.7 µM (active). Moreover, the Potency result in assay [2] and in assay [3] was “inactive” in each case.

Regarding `N[C@@H](CC(=O)N1CCn2c(nnc2C(F)(F)F)C1)Cc1[nH]nc2c(F)c(F)ccc12`, the Potency entry in assay [1], in assay [2] and in assay [3] was “inactive” throughout.

Take `COC(=O)[C@@H]1C2CC3c4[nH]c5ccccc5c4CCN3CC2CC[C@@H]1O` (stereo not given in full): the Potency result in assay [1], in assay [2] and in assay [3] was “inactive” throughout.

On to `CC1(C)CCCC2(C)C(CO)C3CCC2C31` (stereo not given), for which the Potency entry in assay [1], in assay [2] and in assay [3] was “inactive” in each case.

For the compound `C[C@@H]1O[C@@H](O[C@H]2[C@H](O[C@H]3[C@H](O[C@H]4CC[C@@]5(CO)C(CC[C@]6(C)C5CC=C5C7CC(C)(C)C[C@@H](O)[C@]7(C)CC[C@]56C)C4(C)C)O[C@H](C(=O)O)[C@@H](O)[C@@H]3O)OC[C@@H](O)[C@@H]2O)[C@H](O)[C@H](O)[C@H]1O` (stereo not given in full), the activity change, negative = thiol reactive in assay [1] was 150% [at 11.5 µM]. Besides, the activity, negative = inhibition in assay [2] was -0.0839% [at 11.6 µM]. For the same compound, the redox activity (% of DA3003) in assay [3] is 0.809% [at 11.5 µM].

`CC(C)CC(=O)O[C@@H]1OC=C(CO[C@@H]2O[C@H](CO[C@@H]3O[C@H](CO)[C@@H](O)[C@H](O)[C@H]3O)[C@@H](O)[C@H](O)[C@H]2O)[C@H]2C[C@H](O)[C@@H](CO)[C@@H]12`: the Potency result in assay [1], in assay [2] and in assay [3] was “inactive” each time.

On to `CC1(C)CC2C3=CCC4C5(C)CCC(OC6OC(CO)C(O)C(OC7OC(CO)C(O)C(OC8OC(CO)C(O)C(OC9OC(COC%10OC(CO)C(O)C(O)C%10O)C(O)C(O)C9O)C8O)C7O)C6O)C(C)(C)C5CCC4(C)C3(C)CCC2(C(=O)O)CC1O` (stereo not given), for which the activity change, negative = thiol reactive in assay [1] was 31.3% [at 11.5 µM]. For the same compound, the activity, negative = inhibition in assay [2] is 0.268% [at 11.6 µM]. For the same compound, in assay [3], the redox activity (% of DA3003) is 10.1% [at 11.5 µM].

For the compound `CC(CCC1C(C(=O)O)=CC(=O)CC1(C)C)O[C@@H]1O[C@H](CO)[C@@H](O)[C@H](O)[C@H]1O` (stereo not given in full), the Potency in assay [1] was 5.85 µM (active). In addition, the Potency entry in assay [2] and in assay [3] was “inactive” in each case.

As to `CCOc1nc2cccc(C(=O)O)c2n1Cc1ccc(-c2ccccc2-c2noc(=O)[nH]2)cc1`, the Potency result in assay [1] and in assay [3] was “inactive” in each case. In addition, the Potency in assay [2] is 21.3 µM (active).

As to `O=C(O[C@@H]1O[C@H](CO)[C@@H](O)[C@H](O)[C@H]1O)c1c(O)cc(O)cc1/C=C/c1ccccc1`, the Potency in assay [1] is 7.33 µM (active). The Potency result in assay [2] and in assay [3] was “inactive” in each case.

In the case of `C/C=C1\[C@H](O[C@@H]2O[C@H](CO)[C@@H](O)[C@H](O)[C@H]2O)OC=C(C(=O)OC)[C@H]1CC(=O)OC`, the Potency result in assay [1], in assay [2] and in assay [3] was “inactive” throughout.

On to `Cc1[nH]cnc1C1CCN(c2nc3cccc4c3n2CCC4=O)CC1`, for which the Potency entry in assay [1], in assay [2] and in assay [3] was “inactive” in each case.

For `C=CC1C(O[C@@H]2O[C@H](CO)[C@@H](O)[C@H](O)[C@H]2O)OC=C(C(=O)OC)C1CC(=O)O` (stereo not given in full), the Potency result in assay [1], in assay [2] and in assay [3] was “inactive” each time.

For the compound `CC1OC(OC2C(O)C(C(=O)O)OC(OC3CCC4(C)C(CCC5(C)C4C=CC4=C6CC(C)(C)CC(O)C6(C)CCC45C)C3(C)C)C2OC2OCC(O)C(O)C2O)C(O)C(O)C1O` (stereo not given), the activity change, negative = thiol reactive in assay [1] was 161% [at 11.5 µM]. The activity, negative = inhibition in assay [2] is -10.9% [at 11.6 µM]. Besides, in assay [3], the redox activity (% of DA3003) is 18.4% [at 11.5 µM].

In the case of `C[C@@H]1O[C@@H](O[C@H]2[C@H](O[C@H]3[C@H](O[C@H]4CC[C@@]5(C=O)C(CC[C@]6(C)C5CC=C5C7CC(C)(C)C[C@@H](O)[C@]7(C)CC[C@]56C)C4(C)C)O[C@H](C(=O)O)[C@@H](O)[C@@H]3O)OC[C@@H](O)[C@@H]2O)[C@H](O)[C@H](O)[C@H]1O` (stereo not given in full), the activity change, negative = thiol reactive in assay [1] was 114% [at 11.5 µM]. In assay [2], the activity, negative = inhibition was 3.37% [at 11.6 µM]. The redox activity (% of DA3003) in assay [3] was 8.98% [at 11.5 µM].

In the case of `COC(=O)[C@H](OC(C)=O)[C@H]1C(C)(C)C(=O)[C@H]2CC3=C4CC(=O)O[C@@H](c5ccoc5)[C@]4(C)CCC3[C@@]1(C)C2=O` (stereo not given in full), the Potency entry in assay [1], in assay [2] and in assay [3] was “inactive” throughout.

With `C[C@@H]1CCC2C(C)(C)[C@H](O)CC[C@]2(C)[C@@]12Cc1c(O)cc3c(c1O2)CN(CCO)C3=O` (stereo not given in full), the Potency result in assay [1], in assay [2] and in assay [3] was “inactive” each time.

`OCc1ccccc1O[C@@H]1O[C@H](CO)[C@@H](O)[C@H](O)[C@H]1O`: the Potency in assay [1] was 23.8 µM (active). Besides, the Potency entry in assay [2] and in assay [3] was “inactive” each time.

Consider `CC1=CC(=O)CC(C)(CO[C@@H]2O[C@H](CO)[C@@H](O)[C@H](O)[C@H]2O)C1(O)/C=C/C(C)=C/C(=O)O` (stereo not given in full), for which, in assay [1], the Potency is 13 µM (active). Also, the Potency entry in assay [2] and in assay [3] was “inactive” in each case.

Consider `COC(=O)C1=COC(OC2OC(CO)C(O)C(O)C2O)C2C1CC(OC(=O)C(O)CC(=O)O)C2C` (stereo not given), for which, in assay [1], the Potency was 13 µM (active). Moreover, the Potency result in assay [2] and in assay [3] was “inactive” throughout.
